Measurements: the supplement of paper PMC12636033
± gives the standard deviation of the averaged measurements. The full ranking holds about 33,000 sequences; the median of “E-score (rank enrichment, -0.5 to 0.5)” is about -0.0043, and the highest 2% start at about 0.24. Many of the other results were omitted from the sample, so the highest values are more common in it than they were.

Test system: 2Sp-muMax20 (muMax20 with two 2,6-bis(methyl)pyridine Cys staples)
Test: PBM 8-mer E-score (E-score (rank enrichment, -0.5 to 0.5)); higher = stronger preferential binding
Procedure: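 Protein binding microarray (universal PBM chip covering all 10-mers in fixed probe flanks) with chemically synthesized human Max(13-93) bHLH-LZ analogs (not full-length Max) bearing noncanonical residues (hArg, Tha, Aib, Nle at 65) and aromatic Cys staples. Read-out per 8-mer (and its reverse complement): E-score (rank-based enrichment, -0.5 to 0.5) and Z-score of median probe intensity.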

Sequence | PBM 8-mer E-score
CAGCATGG | 0.258 ± 0.074
ATTATAAC | 0.247 ± 0.041
AAGGGGCT | 0.271 ± 0.019
GAAGCCGA | -0.13 ± 0.0099
ATATTACA | 0.157 ± 0.058
CGAGCGAA | 0.0234 ± 0.064
ACACCGAG | -0.219 ± 0.031
GAGAGCAA | -0.127 ± 0.12
AAAATGCT | 0.263 ± 0.0092
ACAGTTAG | 0.074 ± 0.026
AAATACTA | 0.183 ± 0.026
AGGTCTAG | 0.0236 ± 0.096
AATATTTA | 0.282 ± 0.036
AAAATCAA | -0.044 ± 0.037
ACGCACAG | -0.104 ± 0.024
AACCACGA | 0.118 ± 0.035
CTGCCCAA | -0.0288 ± 0.022
AATGATAT | 0.241 ± 0.01
CCGAAACG | -0.122 ± 0.032
ACTATAAA | 0.115 ± 0.014
CCCTCCCC | 0.142 ± 0.11
GTCCCCAC | 0.021 ± 0.043
AATAGATT | 0.117 ± 0.049
TACGCGTA | 0.0583 ± 0.054
AATACGTA | 0.206 ± 0.064

Sequence | PBM 8-mer E-score
TCCAACGA | -0.0483 ± 0.18
TCATACGA | 0.214 ± 0.047
CATGTTTC | 0.0659 ± 0.0045
ACTCGCTG | -0.155 ± 0.038
CCCACCTC | -0.0411 ± 0.14
CAGCATGC | 0.245 ± 0.055
AGCTCAGA | -0.181 ± 0.0029
AAATATTG | 0.075 ± 0.0023
CAAGCTTA | -0.00639 ± 0.037
CCATGCGA | 0.0984 ± 0.026
ACGTGTGG | 0.156 ± 0.026
ACGGGACC | -0.245 ± 0.039
TATGTCAA | 0.224 ± 0.067
AGACATAC | -0.0281 ± 0.088
CATCTATA | 0.288 ± 0.024
CGGGCCCG | -0.0343 ± 0.1
CGAGTAAG | 0.0344 ± 0.035
CCCTGGGA | -0.29 ± 0.01
AAATCCCG | 0.1036 ± 0.0009
ACTGTGCC | 0.0364 ± 0.042
CATCACAC | 0.118 ± 0.035
AATGCTTC | 0.126 ± 0.0042
TAGCCCCA | 0.324 ± 0.022
CAAAACTA | 0.103 ± 0.013
CAAGATAA | 0.276 ± 0.014

Sequence | PBM 8-mer E-score
GAGGCCGC | -0.291 ± 0.046
CACATGCG | 0.166 ± 0.097
ACGAGCCT | -0.00942 ± 0.0098
CAATAAAC | 0.137 ± 0.053
CCTATTCG | -0.105 ± 0.0044
GTCGCGAA | -0.143 ± 0.017
ACATGTGC | 0.283 ± 0.052
ACAAGTGT | -0.0219 ± 0.043
AGTATACC | 0.0537 ± 0.062
GAAACGGC | -0.0635 ± 0.06
ATGAGCAG | 0.0835 ± 0.083
AAGATATA | 0.259 ± 0.022
AGTACACA | 0.196 ± 0.098
CAAAGCTG | 0.0649 ± 0.017
CAGCCCCC | -0.165 ± 0.099
AGCACGTA | 0.0888 ± 0.021
GTATGAGA | 0.124 ± 0.0095
ATGCAGTA | 0.0482 ± 0.088
CGTTTCAA | -0.171 ± 0.036
CGCGCGCG | 0.2 ± 0.077
GCTGAGAC | -0.0936 ± 0.027
GTGCAGTA | 0.106 ± 0.039
ACCGCGTG | 0.284 ± 0.038
CACGCGCG | 0.261 ± 0.051
CTGATGTA | -0.072 ± 0.074

Sequence | PBM 8-mer E-score
GTATGACA | 0.158 ± 0.0027
CTACCCCC | -0.195 ± 0.12
AATCAGCG | -0.0281 ± 0.1
AATAACTA | 0.155 ± 0.038
ACCACATG | 0.318 ± 0.0037
TAGGTCCA | -0.13 ± 0.058
TGCCCCAA | 0.274 ± 0.016
AGTATATG | 0.125 ± 0.12
CCATGTTA | 0.155 ± 0.054
AAGAGCCT | 0.00281 ± 0.074
ATATTAGA | 0.235 ± 0.012
TAAGGGTA | 0.115 ± 0.039
ATGGTATG | 0.0455 ± 0.0021
AGTATACT | 0.287 ± 0.014
CTATATCA | 0.24 ± 0.0079
CAATAATC | 0.0969 ± 0.081
GTTAACAA | 0.239 ± 0.026
AATGTACA | 0.0795 ± 0.02
AAATTATC | 0.199 ± 0.084
ACTAGAAC | 0.0769 ± 0.048
TTTATAAA | 0.246 ± 0.074
TGTATAAA | 0.254 ± 0.018
CGGTGATC | -0.15 ± 0.0077
AATCCCCA | 0.161 ± 0.02
ACGTGCCC | 0.1949 ± 0.0017

Sequence | PBM 8-mer E-score
ATGCTTTG | 0.239 ± 0.036
AATTATCC | 0.0373 ± 0.0027
ATAATACC | 0.209 ± 0.033
ACAAGCTC | -0.194 ± 0.011
CCACATAA | 0.0944 ± 0.027
AGGGGACT | -0.0296 ± 0.079
ATCATGAT | 0.257 ± 0.011
ATACCAGA | 0.118 ± 0.019
ATAAAAAC | 0.116 ± 0.046
CTGTACAA | 0.0666 ± 0.029
AGATTGCA | 0.0232 ± 0.053
ACACAGTG | 0.0818 ± 0.048
CACGCGGC | 0.299 ± 0.034
AAATAACA | 0.182 ± 0.057
CCATATCA | 0.114 ± 0.071
AAATAACG | 0.289 ± 0.022
CGAAGTGC | 0.0928 ± 0.034
CGGGATAG | -0.0726 ± 0.029
CCCCGCCC | 0.295 ± 0.048
CTTAACAC | 0.164 ± 0.016
CCATAGTA | 0.144 ± 0.0076
CGCTTATA | 0.116 ± 0.018
GAATTATA | 0.19 ± 0.11
ATGGGGGA | -0.0138 ± 0.082
GTCTGGAA | -0.0499 ± 0.016

Sequence | PBM 8-mer E-score
ACGCATGG | 0.13 ± 0.026
CCATTATA | 0.257 ± 0.045
ACACATAG | -0.0161 ± 0.023
AGGGCGAA | -0.00371 ± 0.021
ATGCGGTC | -0.0281 ± 0.033
CACCCACC | 0.0762 ± 0.08
ACAGAGAA | 0.129 ± 0.14
CTTATAAG | 0.0331 ± 0.11
CGAGGTTC | -0.105 ± 0.037
ATATCAAT | 0.172 ± 0.089
CATCCAAC | 0.124 ± 0.056
ATCCCCTC | 0.215 ± 0.038
ATGATACC | 0.11 ± 0.016
AGCGTGTA | 0.1194 ± 0.0008
AGTATACA | 0.218 ± 0.026
GCACTCAA | -0.0947 ± 0.092
AGAGGGAG | 0.112 ± 0.027
CCCCTTCC | -0.00527 ± 0.1
ACGTGGAT | 0.2668 ± 0.0015
AGCACGTG | 0.4333 ± 0.0023
CACGATAA | 0.0394 ± 0.0045
ACAGTATC | 0.185 ± 0.073
ATACAAGA | 0.0902 ± 0.1
AATAATTA | 0.28 ± 0.019
ACGTCCCG | -0.326 ± 0.046

Sequence | PBM 8-mer E-score
AAGCATGT | 0.208 ± 0.059
AAAGCTGG | 0.0243 ± 0.073
CTTCTTAA | 0.126 ± 0.15
CGAGCGTC | -0.00097 ± 0.042
ACCGGCAT | -0.121 ± 0.029
CATTCAAG | -0.108 ± 0.079
AATCGATA | 0.122 ± 0.028
ACAATACC | 0.273 ± 0.015
GGTCGGGA | -0.25 ± 0.0058
CTACCGGA | -0.147 ± 0.0082
AGACTTAG | -0.023 ± 0.017
AGGTGGGA | 0.0626 ± 0.1
GCGCGTGA | 0.2082 ± 0.00059
CAACTCGA | -0.0837 ± 0.0059
ATTATGTC | -0.0254 ± 0.039
GTTATAAA | 0.154 ± 0.051
GATCGGTA | 0.0193 ± 0.038
ATCCCCTA | 0.282 ± 0.019
GATTCCCA | 0.0167 ± 0.092
CCCCCTCC | -0.0372 ± 0.049
ATACAGCA | 0.2373 ± 0.0021
ATAATTAA | 0.183 ± 0.096
CGGAAGAC | -0.286 ± 0.011
